Results filed as inconclusive are left out. Unmarked numbers belong to inactive results. The source made the active and inactive calls. Calls come from the whole dose curve; as a rule, active = well fitted cell-killing curve with a large enough effect; inconclusive = small, poorly fitted or top-dose-only effect, or effect the other way; inactive = no such curve, though single readings can be large or run the other way.
test: Quantitative High-Throughput drug screen in 47 multiple myeloma cell lines against the NCATS MIPE library collection: KHM11_PLB cell viability assay (AID 1918962); conditions: KHM11 myeloma cell viability, CellTiter-Glo ATP luminescence, 48 h; series mostly up to 45.8 µM; viability, % of DMSO control: at the top concentration; note: nearly all actives have a fitted effect of over 35% in size
Excerpt: PI: Beverly A. Mock Ph.D.
Laboratory of Cancer Biology and Genetics,
Center for Cancer Research, National Cancer Institute,
National Institute of Health, Bethesda, Maryland
Drug resistance and disease progression are common in multiple myeloma (MM) patients, underscoring the need for new therapeutic combinations. […] We hypothesized that effective combinations would reduce MYC expression and enhance p16 activity. […] These preclinical data identify potentially useful drug combinations for evaluation in drug-resistant MM and reveal potential mechanisms of combined drug sensitivity.
Described herein is the primary MIPE qHTS used to cherrypick compounds. Validated compounds were then further tested for potential synergistic activiy.
[1] Peat TJ, Gaikwad SM, Dubois W, Gyabaah-Kessie N, Zhang S, Gorjifard S, Phyo Z, Andres M, Hughitt VK, Simpson RM, Miller MA, Girvin AT, Taylor A, Williams D, D'Antonio N, Zhang Y, Rajagopalan A, Flietner E, Wilson K, Zhang X, Shinn P, Klumpp-Thomas C, McKnight C, Itkin Z, Chen L, Kazandijian D, Zhang J, Michalowski AM, Simmons JK, Keats J, Thomas CJ, Mock BA. Drug combinations identified by high-throughput screening promote cell cycle transition and upregulate Smad pathways in myeloma. Cancer Lett. 2023 Aug 1;568:216284. doi: 10.1016/j.canlet.2023.216284. Epub 2023 Jun 24. PMID: 37356470; PMCID: PMC10408729.
SEQUENCE No. (e.g., 1, 2, 3, etc.); […] (e.g., Cells, Incubation, Reagent, etc.); VALUE and DESCRIPTION.
1; Cells; 5 uL; white, solid bottom 1536-well Greiner assay plate.
2; Compounds; 23 nL; Kalypsis pin tool (Wako USA) equipped with a 1536-well pin head to transfer to the assay plates.
3; Incubation; 48 hours; 37C incubation.
4; Reagent;5uL; CellTiter Glo (Promega).
5; Detector; 425V; Luminescence; Viewlux PerkinElmer.
NOTES (numbers refer to Sequence numbers above)
1. The cell-based screening methods employed in this study were like those previously published. Briefly, the corresponding myeloma cell lines were screened in 1,536-well plates with 500 cells, 5-uL per well for inhibition of cell viability (assessed by measuring ATP levels with CellTiterGlo).
2. NCATS MIPE 4.0 library of approved and investigational drugs were added using the Kalypsis pin tool. Wells treated with DMSO only for 100% viability and media only wells for 0% viability were used as controls.
3. The assay plates were covered and incubated for 48 hours in a 37C, 5% CO2 incubator with controlled humidity.
4. After 48 hours, CellTilter-GloTM luminescent substrate mix (Promega) reagent was added to the assay plate and plates we incubated for 5 min at room temperature.
5. Signal was measured as median relative luminescence units on a ViewLux (PerkinElmer) multiplate reader.
[1] Heske CM, Davis MI, Baumgart JT, Wilson K, Gormally MV, Chen L, Zhang X, Ceribelli M, Duveau DY, Guha R, Ferrer M, Arnaldez FI, Ji J, Tran HL, Zhang Y, Mendoza A, Helman LJ, Thomas CJ. Matrix Screen Identifies Synergistic Combination of PARP Inhibitors and Nicotinamide Phosphoribosyltransferase (NAMPT) Inhibitors in Ewing Sarcoma. Clin Cancer Res. 2017 Dec 1;23(23):7301-7311. doi: 10.1158/1078-0432.CCR-17-1121. Epub 2017 Sep 12. PMID: 28899971; PMCID: PMC6636827.
Potency is the fitted concentration of half-maximal effect.

| Compound | Potency | viability, % of DMSO control |
| --- | --- | --- |
| Cc1c(CN2CCN(S(C)(=O)=O)CC2)sc2c(N3CCOCC3)nc(-c3cnc(N)nc3)nc12 | 0.0332 µM (active) |  |
| CN(c1ncccc1CNc1nc(Nc2ccc3c(c2)CC(=O)N3)ncc1C(F)(F)F)S(C)(=O)=O | 2.96 µM (active) |  |
| Nc1nccc(Oc2ccc(NC(=O)c3c[nH]cc(-c4ccc(F)cc4)c3=O)cc2F)c1Cl | 18.7 µM (active) |  |
| COCCOc1ccc2c(c1)ncn2-c1ccc2cccc(N3CCC(N)CC3)c2n1 | 9.35 µM (active) |  |
| COc1cccc(-c2ccc(NC(=O)C3=C(C(=O)O)CCC3)c(F)c2)c1 |  | 132% |
| COc1ccc(F)c(F)c1C(=O)c1cnc(NC2CCN(S(C)(=O)=O)CC2)nc1N | 1.87 µM (active) |  |
| CC(C)=CCCC(C)=CCCC(C)=CCSc1ccccc1C(=O)O | 1.18 µM (active) |  |
| O=C(O)c1ccc2c(c1)nc(Nc1cccc(Cl)c1)c1ccncc12 | 5.9 µM (active) |  |
| COc1cccc2c(NCc3ccccc3)nc(-n3c(N)nc4ccccc43)nc12 | 3.32 µM (active) |  |
| Cn1c(CNc2ccc(C(=N)N)cc2)nc2cc(C(=O)N(CCC(=O)O)c3ccccn3)ccc21 |  | 126% [at 23.2 µM] |
| O=C(Nc1ncc(-c2cc(C(F)F)nn2-c2c(Cl)cccc2Cl)s1)C1CC1 | 0.935 µM (active) |  |
| Nc1ncnc2c1c(-c1cnc3[nH]ccc3c1)nn2C1CCCC1 | 0.296 µM (active) |  |
| CC(C)(C)c1cc(C(C)(C)C)c(NC(=O)c2c[nH]c3ccccc3c2=O)cc1O |  | 130% |
| CC(=O)Nc1sc2c(c1-c1nc3ccccc3s1)CNC2 | 26.4 µM (active) |  |
| C[C@@H]1COC(Nc2ccc3ncnc(Nc4ccc(OCc5nccs5)c(Cl)c4)c3c2)=N1 | 16.6 µM (active) |  |
| CCC[C@H](NC(=O)C(C#N)=Cc1cccc(Br)n1)c1ccccc1 | 1.32 µM (active) |  |
| COc1cc(C(=O)NS(=O)(=O)c2ccccc2C)ccc1Cc1cn(C)c2ccc(NC(=O)OC3CCCC3)cc12 | 10.5 µM (active) |  |
| COC(=O)c1ccc2c(C(=Nc3ccc(N(C)C(=O)CN4CCN(C)CC4)cc3)c3ccccc3)c(O)[nH]c2c1 | 26.4 µM (active) |  |
| Cc1cc(Nc2nc(N[C@@H](C)c3ccc(F)cc3)c(C#N)cc2F)n[nH]1 | 8.33 µM (active) |  |
| Cc1coc2c1C(=O)C(=O)c1c-2ccc2c1CCCC2(C)C | 7.43 µM (active) |  |

| Compound | Potency | viability, % of DMSO control |
| --- | --- | --- |
| O=C(c1ccc(Nc2nccc(-c3cc4ccccc4s3)n2)cc1)N1CCC(N2CCCC2)CC1 | 3.72 µM (active) |  |
| Nc1cccc(-c2cc3c(Oc4cccc(O)c4)ncnc3[nH]2)c1 | 16.6 µM (active) |  |
| CCc1c2c(nc3ccc(O)cc13)-c1cc3c(c(=O)n1C2)COC(=O)[C@]3(O)CC | 0.166 µM (active) |  |
| COc1cc2ncnc(Nc3ccc(F)c(Cl)c3)c2cc1NC(=O)C=CCN1CCCCC1 | 3.32 µM (active) |  |
| COc1ccc(CC2c3cc(OC)c(OC)cc3CC[N+]2(C)CCC(=O)OCCCCCOC(=O)CC[N+]2(C)CCc3cc(OC)c(OC)cc3C2Cc2ccc(OC)c(OC)c2)cc1OC (stereo not given) |  | 95.7% [at 5.15 µM] |
| CN1CCN(Cc2ccc(NC(=O)Nc3ccc(Oc4cc(NC(=O)C5CC5)ncn4)cc3)cc2C(F)(F)F)CC1 | 0.132 µM (active) |  |
| CC1(C)OC2=C(C(=O)c3ccccc3C2=O)[C@H](NCc2ccccc2)[C@H]1O | 2.64 µM (active) |  |
| COc1ccc(-c2cc3c(C)nc(N)nc3n(C3CCC(OCCO)CC3)c2=O)cn1 (stereo not given) | 0.0296 µM (active) |  |
| CNC(=O)CN1CCC(Oc2cc3c(Nc4cccc(Cl)c4F)ncnc3cc2OC)CC1 | 0.0372 µM (active) |  |
| Cc1ccc(C(N)=O)cc1Nc1nccc(-c2cn(C(C)C)c3cnccc23)n1 | 3.32 µM (active) |  |
| CCN(CC)CCNC(=O)c1ccc2nc(-c3ccccc3)c(-c3ccc(CN4CCC(n5c(=O)[nH]c6ccccc65)CC4)cc3)nc2c1 | 0.332 µM (active) |  |
| COC(=O)C[C@](O)(CCCC(C)(C)O)C(=O)O[C@@H]1C(OC)=C[C@]23CCCN2CCc2cc4c(cc2[C@H]13)OCO4 |  | 106% |
| COc1ccc(C=Cc2cc(OC)c(OC)c(OC)c2)cc1O |  | 65.5% |
| COc1cc2ncn(-c3cc(OCc4ccccc4C(F)(F)F)c(C(N)=O)s3)c2cc1OC | 18.7 µM (active) |  |
| Clc1ccc2ncc(-c3cccc(NC4CNC4)n3)n2c1 | 8.33 µM (active) |  |
| NC1(Cc2ccc(Cl)cc2)CCN(c2ncnc3[nH]ccc23)CC1 | 2.96 µM (active) |  |
| O=c1[nH]c(=O)n(C2CCCO2)cc1F (stereo not given) |  | 101% [at 92.2 µM] |
| c1nc2nc(Nc3ccc(N4CCOCC4)cc3)nc(NC3CCCCC3)c2[nH]1 | 14.8 µM (active) |  |
| Cc1cc(Nc2ncnc3ccc(-c4ccc(CNCCS(C)(=O)=O)o4)cc23)ccc1Oc1ccn2ncnc2c1 | 6.62 µM (active) |  |
| CC[C@H](CO)Nc1nc(NCc2ccccc2)c2ncn(C(C)C)c2n1 | 18.7 µM (active) |  |
